Assay results taken from PubChem BioAssay (Tox21).
Inconclusive results are not listed. Activity calls are given as the source filed them. Unless noted, the call rests on the fitted dose curve; in most records, active means well fitted curve in the direction sought with a large enough effect in the repeat runs; inconclusive means weak or mixed curves; inactive means no such curve, though single readings can be large; an effect the other way counts as inactive or inconclusive.

Legend:
[1] = qHTS assay to identify small molecule antagonists of the estrogen receptor beta (ER-beta) signaling pathway - cell viability counter screen (AID 1259382);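 further: HEK293T cells carrying ER-beta-UAS-bla reporter stimulated with estradiol; series mostly up to about 92 µM; nearly all actives have a fitted effect of over 55% in size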
Outline: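 HEK293T ER-beta-UAS-bla, 2% charcoal-stripped FBS; compounds + 1nM E2 16 hr 37C; CellTiter-Glo luminescence, 30 min RT.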

[2] = qHTS assay to identify small molecule agonists or antagonists of the thyroid stimulating hormone receptor (TSHR) signaling pathway - wild type cell line counter screen (AID 1259384; calls by dose curve)
Outline: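 Counter screen in untransfected Hek293: compounds (15-point titration, triplicate) plus phosphodiesterase inhibitor Ro20-1724 added after 18 h plating; 30 min RT. Intracellular cAMP via competitive d2/cryptate immunoassay, 1 h incubation.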

[3] = biological target: Thyrotropin receptor (Homo sapiens) (UniProt P16473); assay: qHTS assay to identify small molecule antagonists of the thyroid stimulating hormone receptor (TSHR) signaling pathway (AID 1259385; calls by dose curve; further: nearly all actives have a fitted effect of over 20% in size)
Chain of Thyrotropin receptor (Homo sapiens) (P16473 whole entry, looked up): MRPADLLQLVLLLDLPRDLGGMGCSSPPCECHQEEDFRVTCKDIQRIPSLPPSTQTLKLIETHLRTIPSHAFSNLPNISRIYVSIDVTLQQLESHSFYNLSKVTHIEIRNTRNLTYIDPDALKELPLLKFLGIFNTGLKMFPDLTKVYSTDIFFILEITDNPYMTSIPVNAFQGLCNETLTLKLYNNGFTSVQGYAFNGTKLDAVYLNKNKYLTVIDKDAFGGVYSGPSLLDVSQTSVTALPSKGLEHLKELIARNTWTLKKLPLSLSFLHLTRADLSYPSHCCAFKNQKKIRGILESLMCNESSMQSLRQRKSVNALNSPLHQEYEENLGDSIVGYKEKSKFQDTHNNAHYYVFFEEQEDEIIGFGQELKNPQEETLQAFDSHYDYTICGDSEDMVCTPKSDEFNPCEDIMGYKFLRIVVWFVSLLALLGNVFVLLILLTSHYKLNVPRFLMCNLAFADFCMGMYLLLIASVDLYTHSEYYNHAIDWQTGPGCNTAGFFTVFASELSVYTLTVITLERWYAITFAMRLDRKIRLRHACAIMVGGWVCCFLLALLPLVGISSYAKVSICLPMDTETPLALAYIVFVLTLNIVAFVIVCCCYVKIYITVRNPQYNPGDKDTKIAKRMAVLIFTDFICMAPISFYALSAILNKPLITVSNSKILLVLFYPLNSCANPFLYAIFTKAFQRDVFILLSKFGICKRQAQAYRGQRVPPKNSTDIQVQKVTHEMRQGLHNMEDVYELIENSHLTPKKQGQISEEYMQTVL
Outline: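 Antagonist mode: compound-treated TSHR-expressing HEK293 cells were stimulated with 1.5 ng/mL TSH (final) in presence of Ro20-1724 for 30 min at RT. HTRF cAMP detection after 1 h; each compound tested at 15 concentrations, triplicate.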

[4] = qHTS assay to identify small molecule agonists of the estrogen receptor alpha (ER-alpha) signaling pathway in the presence of an antagonist - cell viability counter screen (AID 1259386);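 further: series mostly up to about 92 µM; cells exposed to compounds for 22 h at 37 °C before the viability read; nearly all actives have a fitted effect of over 30% in size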
Outline: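 Steps: 5-day stripped-FBS culture; seed and incubate 24hr; add ICI-182,780 (10.0nM final); pin 15-point compound titration; incubate 22hr at 37C; add CellTiter-Fluor at 21hr; read fluorescence.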

[5] = biological target: Progesterone receptor (Homo sapiens) (UniProt P06401); assay: qHTS assay to identify small molecule agonists of the progesterone receptor (PR) signaling pathway (AID 1346784; calls by dose curve; further: nearly all actives have a fitted effect of over 30% in size; further: potency means the concentration at half of the fitted maximal effect)
Chain of Progesterone receptor (Homo sapiens) (P06401 whole entry, looked up): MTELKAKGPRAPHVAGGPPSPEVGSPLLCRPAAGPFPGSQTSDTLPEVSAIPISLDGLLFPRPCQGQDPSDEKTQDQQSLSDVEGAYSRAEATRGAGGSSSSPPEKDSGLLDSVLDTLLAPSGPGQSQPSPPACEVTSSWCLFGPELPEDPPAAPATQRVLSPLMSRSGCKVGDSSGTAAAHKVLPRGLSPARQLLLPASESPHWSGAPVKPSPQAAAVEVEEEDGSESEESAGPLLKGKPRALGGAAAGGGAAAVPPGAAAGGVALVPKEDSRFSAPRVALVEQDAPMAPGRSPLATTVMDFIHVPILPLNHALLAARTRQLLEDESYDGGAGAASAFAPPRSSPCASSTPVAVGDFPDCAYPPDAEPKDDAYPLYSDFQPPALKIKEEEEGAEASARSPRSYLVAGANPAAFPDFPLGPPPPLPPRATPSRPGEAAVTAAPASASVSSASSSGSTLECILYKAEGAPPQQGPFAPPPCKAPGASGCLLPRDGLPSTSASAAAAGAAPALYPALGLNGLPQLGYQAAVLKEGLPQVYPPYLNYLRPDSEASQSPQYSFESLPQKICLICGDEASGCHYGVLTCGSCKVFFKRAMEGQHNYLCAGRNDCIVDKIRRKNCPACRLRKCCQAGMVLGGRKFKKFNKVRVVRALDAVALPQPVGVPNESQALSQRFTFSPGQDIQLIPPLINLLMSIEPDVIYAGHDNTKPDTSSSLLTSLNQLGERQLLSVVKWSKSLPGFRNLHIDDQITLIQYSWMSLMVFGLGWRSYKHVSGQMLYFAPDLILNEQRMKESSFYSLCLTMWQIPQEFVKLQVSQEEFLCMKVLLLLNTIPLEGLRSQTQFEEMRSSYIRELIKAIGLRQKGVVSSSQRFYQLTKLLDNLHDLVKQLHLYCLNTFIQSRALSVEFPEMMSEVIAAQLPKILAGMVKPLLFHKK
Outline: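 Compounds were tested for PR agonism in HEK 293T cells bearing a beta-lactamase gene under UAS control. Treatment lasted 16 hr at 37C; signal came from fluorescence of a FRET substrate.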

[6] = biological target: Progesterone receptor (Homo sapiens) (UniProt P06401); assay: qHTS assay to identify small molecule antagonists of the progesterone receptor (PR) signaling pathway (AID 1346795; active means well fitted inhibition curve with a large enough effect in the signal ratio in the repeat runs, not every such curve was filed as active; the % refers to the signal ratio)
Outline: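 In HEK293T cells bearing the PR-UAS-bla reporter, compound effects on promegestone-driven (1 nM) beta-lactamase expression are assessed after 16 hr using a fluorescent FRET substrate incubated 2 hr at room temperature.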

[7] = qHTS assay to identify small molecule antagonists of the progesterone receptor (PR) signaling pathway - cell viability counter screen (AID 1346798); further: series mostly up to about 92 µM; nearly all actives have a fitted effect of over 50% in size
Outline: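 Following a 4 hr attachment, PR-UAS-bla HEK293T cells in charcoal-stripped FBS medium were exposed to compounds with R5020 for 16 hr; CellTiter-Glo was added and luminescence read after 30 min at room temperature.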

[8] = biological target: Estrogen receptor (Homo sapiens) (UniProt P03372); assay: qHTS assay to identify small molecule agonists of the estrogen receptor alpha (ER-alpha) signaling pathway in the presence of an antagonist (AID 1259383; calls by dose curve; further: top concentration of the series differs between compounds; nearly all actives have a fitted effect of over 15% in size)
Chain of Estrogen receptor (Homo sapiens) (P03372 whole entry, looked up): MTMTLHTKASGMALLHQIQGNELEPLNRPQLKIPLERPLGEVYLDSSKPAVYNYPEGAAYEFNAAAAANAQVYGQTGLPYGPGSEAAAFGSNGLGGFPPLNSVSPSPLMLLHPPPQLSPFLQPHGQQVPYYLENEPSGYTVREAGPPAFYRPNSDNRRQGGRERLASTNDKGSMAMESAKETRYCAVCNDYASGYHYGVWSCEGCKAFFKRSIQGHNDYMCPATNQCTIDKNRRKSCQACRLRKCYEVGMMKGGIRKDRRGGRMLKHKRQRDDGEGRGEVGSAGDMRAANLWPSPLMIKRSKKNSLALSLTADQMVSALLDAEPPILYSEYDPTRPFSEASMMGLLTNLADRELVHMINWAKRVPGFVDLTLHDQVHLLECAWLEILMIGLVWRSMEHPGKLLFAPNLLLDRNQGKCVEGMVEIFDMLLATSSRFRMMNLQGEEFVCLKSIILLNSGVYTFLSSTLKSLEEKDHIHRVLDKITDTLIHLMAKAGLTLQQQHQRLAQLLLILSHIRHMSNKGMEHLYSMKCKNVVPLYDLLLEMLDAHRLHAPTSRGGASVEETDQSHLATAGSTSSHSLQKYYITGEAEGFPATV
Outline: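 ER-alpha agonism measured under antagonist challenge: 10.0nM ICI-182,780 (final) plus compound, 15 concentrations, 22hr, VM7Luc4E2 ERE-luciferase cells. Read by luminescence.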

[9] = qHTS assay to identify small molecule agonists of the progesterone receptor (PR) signaling pathway - cell viability counter screen (AID 1346799; calls by dose curve; further: nearly all actives have a fitted effect of over 45% in size)
Outline: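 Here, 3,000 PR-UAS-bla HEK293T cells per well were treated with compounds for 16 hr after a 6 hr preincubation at 37C and 5% CO2; cell viability is the CellTiter-Glo luminescence signal.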

[10] = qHTS assay to identify small molecule antagonists of the TGF-beta/Smad signaling pathway - cell viability counter screen (AID 1346824); further: nearly all actives have a fitted effect of over 50% in size
Outline: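 Cytotoxicity counter-screen run in the same wells as the beta-lactamase Smad reporter read: CellTiter-Glo luminescence after 30 min at room temperature. HEK 293T SBE-bla cells had 5 hr compound exposure at 37 C with TGF-beta1 (0.25 ng/mL stock).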
On the % scale 0 is the no-effect control and ±100 the full control effect.

c1cc2ccc3ccc4ccc5cccc6c(c1)c2c3c4c56
inactive: activity change, negative = cytotoxicity [1] -0.247% [at 3.27 µM] | cAMP activity change [2] 5.35% [at 3.27 µM] | activity change, negative = inhibition [3] -1.71% [at 3.27 µM] | activity change, negative = cytotoxicity [4] 1.86% [at 3.27 µM] | activity change, negative = inhibition [6] 17.5% [at 3.27 µM] | activity change, negative = cytotoxicity [7] 2.42% [at 3.27 µM]
active: Potency [5] 385 nM

CCOC(=O)COc1ccc2c(C)c(CCN(CC)CC)c(=O)oc2c1Cl
inactive: outcome [1] | Potency [8] | outcome [4] | Potency [5] | Potency [6] | Potency [9] | outcome [10]

CCCCCC(CC)OC(=O)CCCOc1ccc(Cl)cc1Cl (centres undefined)
inactive: outcome [1] | outcome [2] | outcome [3] | outcome [4] | Potency [5] | Potency [6] | outcome [7] | Potency [9] | outcome [10]

CCCCCCC(=O)c1ccccc1
inactive: outcome [1] | outcome [2] | outcome [3] | outcome [4] | Potency [5] | Potency [6] | outcome [7] | Potency [9] | outcome [10]

Cc1ccc(S(=O)(=O)NC(=O)NN2CC3CCCC3C2)cc1 (centres undefined)
inactive: outcome [1] | outcome [2] | outcome [3] | outcome [4] | Potency [5] | Potency [6] | outcome [7] | Potency [9] | outcome [10]

Cc1cc(O)c(Cl)cc1C
inactive: outcome [1] | outcome [2] | outcome [3] | outcome [4] | Potency [5] | Potency [6] | outcome [7] | Potency [9] | outcome [10]

CCC(C)(C)C
inactive: outcome [1] | outcome [2] | outcome [3] | outcome [4] | Potency [5] | Potency [6] | outcome [7] | Potency [9]

CCc1ncc(C)[nH]1
inactive: outcome [1] | outcome [2] | outcome [3] | outcome [4] | Potency [5] | Potency [6] | outcome [7] | Potency [9] | outcome [10]

CCCCCCCCS(=O)(=O)O
inactive: outcome [1] | outcome [2] | outcome [3] | outcome [4] | Potency [5] | Potency [6] | outcome [7] | Potency [9] | outcome [10]

C=CC(=O)OCC[N+](C)(C)C
inactive: outcome [1] | outcome [2] | outcome [3] | outcome [4] | Potency [5] | Potency [6] | outcome [7] | Potency [9]

CCN(CC)CC
inactive: outcome [1] | outcome [2] | outcome [3] | outcome [4] | Potency [5] | Potency [6] | outcome [7] | Potency [9]

CCCC(=O)CC
inactive: outcome [1] | outcome [2] | outcome [3] | outcome [4] | Potency [5] | Potency [6] | outcome [7]

O=S(=O)(O)c1cc(I)c(O)c2ncccc12
inactive: outcome [1] | outcome [2] | outcome [3] | outcome [4] | Potency [5] | Potency [6] | outcome [7] | Potency [9] | outcome [10]

CCOc1ccccc1OCCN[C@H](C)Cc1ccc(OC)c(S(N)(=O)=O)c1
inactive: outcome [1] | outcome [2] | outcome [3] | outcome [4] | Potency [5] | Potency [6] | outcome [7] | Potency [9] | outcome [10]

C=CC(=O)CC
inactive: outcome [1] | outcome [2] | outcome [3] | outcome [4] | Potency [5] | Potency [6] | outcome [7] | Potency [9] | outcome [10]

O=C[C@@H](O)[C@H](O)[C@H](O)CO
inactive: outcome [1] | outcome [2] | outcome [3] | outcome [4] | Potency [5] | Potency [6] | outcome [7] | Potency [9] | outcome [10]

CN1CCN(C(=O)C2CCCCC2)CC1
inactive: outcome [1] | outcome [2] | outcome [3] | outcome [4] | Potency [5] | Potency [6] | outcome [7] | Potency [9] | outcome [10]

Nc1nc(Cl)cc(Cl)n1
inactive: outcome [1] | Potency [8] | outcome [4] | Potency [5] | Potency [6] | outcome [7] | outcome [10]

CCOC(=O)CC
inactive: outcome [1] | outcome [2] | outcome [3] | outcome [4] | Potency [5] | Potency [6] | outcome [7] | Potency [9] | outcome [10]

C[C@H]1COc2c(C3(N)CC3)c(F)cc3c(=O)c(C(=O)O)cn1c23
inactive: outcome [1] | outcome [2] | outcome [3] | outcome [4] | Potency [5] | Potency [6] | outcome [7] | Potency [9] | outcome [10]

CCOCCOCCOC(C)=O
inactive: outcome [1] | outcome [2] | outcome [3] | outcome [4] | Potency [5] | Potency [6] | outcome [7] | Potency [9] | outcome [10]

N=C(N)N
inactive: outcome [1] | outcome [2] | outcome [3] | outcome [4] | Potency [5] | Potency [6] | outcome [7] | Potency [9]

CC(O)CCCCn1c(=O)c2c(ncn2C)n(C)c1=O (centres undefined)
inactive: outcome [1] | Potency [8] | outcome [4] | Potency [5] | outcome [7] | Potency [9] | outcome [10]

C[C@@H]1NC(=O)[C@@H](N)CNC(=O)[C@H](C2CCNC(N)=N2)NC(=O)/C(=C/NC(N)=O)NC(=O)[C@H](CNC(=O)C[C@@H](N)CCCN)NC1=O (some centres undefined)
inactive: activity change, negative = cytotoxicity [1] 4.08% [at 0.349 µM] | cAMP activity change [2] -0.133% [at 0.349 µM] | activity change, negative = inhibition [3] 2.75% [at 0.349 µM] | activity change, negative = cytotoxicity [4] -0.264% [at 0.349 µM] | activation [5] -1.98% [at 0.349 µM] | activity change, negative = inhibition [6] 9.13% [at 0.348 µM] | activity change, negative = cytotoxicity [7] 0.0667% [at 0.348 µM] | activity change, negative = cytotoxicity [9] -15.7% [at 0.349 µM]

O=C1c2ccccc2C(=O)N1CO
inactive: outcome [1] | outcome [2] | outcome [3] | outcome [4] | Potency [5] | Potency [6] | outcome [7] | Potency [9] | outcome [10]

CC(C)(C)NCC(O)COc1cccc2c1CCC(=O)N2 (centres undefined)
inactive: outcome [1] | outcome [2] | outcome [3] | outcome [4] | Potency [5] | Potency [6] | outcome [7] | Potency [9] | outcome [10]

COc1cc2nc(N3CCN(C(=O)C4CCCO4)CC3)nc(N)c2cc1OC (centres undefined)
inactive: outcome [1] | Potency [8] | outcome [4] | outcome [7] | Potency [9] | outcome [10]

C[C@@H]1CCC[C@H](C)N1CCCC(O)(c1ccccc1)c1ccccn1 (some centres undefined)
inactive: outcome [1] | outcome [2] | outcome [3] | outcome [4] | Potency [5] | Potency [6] | outcome [7] | Potency [9] | outcome [10]

CCOC(=O)CN1CCCC1=O
inactive: outcome [1] | Potency [8] | outcome [4] | Potency [5] | Potency [6] | outcome [7] | outcome [10]

COc1cc(NS(=O)(=O)c2ccc(N)cc2)ncn1
inactive: outcome [1] | outcome [2] | outcome [3] | outcome [4] | Potency [5] | Potency [6] | outcome [7] | Potency [9] | outcome [10]

CC(=O)OCC(=O)[C@@]1(O)CC[C@H]2[C@@H]3CCC4=CC(=O)C=C[C@]4(C)[C@H]3[C@@H](O)C[C@@]21C
inactive: outcome [1] | Potency [8] | outcome [4] | outcome [7]
